From the supplement of paper PMC6555819

Tests used:
Experiment in all cases: PBM binding z-score (relative to random genomic background probes); higher = stronger binding; sequences stand for … in GC…GCGATTGACAGCGTAGAATGAAGG
[1] = tested on: FXR:RXRa (NR concentration 270 nM, RXRa partner concentration 90 nM)
In short: (§1)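 Random background probes are the reference for binding z-scores. These scores derive from regression-normalized fluorescence on custom Agilent 4×180K protein-binding microarrays incubated 1 h with ligand-free nuclear receptor dimers. Binding was detected with antibodies against each partner (one per run).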

[2] = tested on: LXRa:RXRa (NR concentration 270 nM, RXRa partner concentration 90 nM)
In short: as §1

[3] = tested on: LXRa homodimer (NR concentration 270 nM)
In short: as §1

[4] = tested on: LXRb:RXRa (NR concentration 270 nM, RXRa partner concentration 90 nM)
In short: as §1

[5] = tested on: LXRb homodimer (NR concentration 270 nM)
In short: as §1

[6] = tested on: PPARa:RXRa (NR concentration 270 nM, RXRa partner concentration 90 nM)
In short: as §1

[7] = tested on: PPARg:RXRa (NR concentration 180 nM, RXRa partner concentration 90 nM)
In short: as §1

[8] = tested on: PPARg:RXRa 270nM:90nM, anti-RXR (NR concentration 270 nM, RXRa partner concentration 90 nM)
In short: as §1

[9] = tested on: PPARg:RXRa 30nM:10nM, anti-RXR (NR concentration 30 nM, RXRa partner concentration 10 nM)
In short: as §1

[10] = tested on: PPARg:RXRa 90nM:30nM, anti-RXR (NR concentration 90 nM, RXRa partner concentration 30 nM)
In short: as §1

Sequence	PBM binding z-score [1]	PBM binding z-score [2]	PBM binding z-score [3]	PBM binding z-score [4]	PBM binding z-score [5]	PBM binding z-score [6]	PBM binding z-score [7]	PBM binding z-score [8]	PBM binding z-score [9]	PBM binding z-score [10]
GGAACGTGGGCATTCGAGTTGATAGCATGGCGAT	-0.541	-0.612	-0.683	-1.02	-1.01	-1.09	0.22	-0.631	-0.7	-0.858
CCGAGTAGGTTATGGGGCTTTCAGGCAACGGTGA	0.104	0.374	-0.409	0.503	-0.205	1.34	1.69	2.5	0.331	1.54
CCAGACAGGTGAAAGGTAACACAGTCTGGTACGC	0.883	0.799	-0.29	0.919	-0.313	3.54	5.85	6.13	4.72	6.42
CCTGTTAGGTCATGGTCAGCTAATCTACAGTATG	4.26	2.77	0.732	2.3	0.739	3.71	1.92	2.38	0.613	1.33
CCTTACGGCTCACTGACAGGTTATAGCATTTGGA	0.367	0.347	0.304	0.294	-0.0562	0.311	0.426	-0.0307	0.448	0.0518
ACTATTAGTTGACTTCGGGCAACCGATACGACGC	0.0947	0.0355	0.567	0.0208	0.752	-0.237	0.757	0.358	0.0391	0.162
GCTGCTAGATCAGGTTGGTCAGCTAACGGGTACG	-0.615	-0.876	-0.323	-0.953	-0.822	-1.19	-0.285	-1.02	-0.624	-0.926
CAGCCTAGGTCAGGGCCTGTATAGGAGGAACGTT	1.48	0.732	-0.667	0.189	-0.753	1.95	0.752	0.931	-0.43	0.141
CGTCCAAGGTCAGAGAGGTCTGTGAATGCCGAGT	4.66	3.14	0.0313	2.1	-0.51	3.92	2.27	2.64	0.0649	1.45
GAAGACAGGTGAAACGCAGGTAACTCAGGGTGGC	0.0149	0.318	-0.652	-0.0898	-0.743	1.14	0.681	0.383	-0.249	-0.0724
TAGCCTGGGTCATTGGGCCAGTATAGTACGCATC	3.3	1.88	-0.677	1.36	-0.556	4.11	3.81	3.62	0.89	2.1
CGAACGAGGGCATGAGTTGATAGGAAATGCCGAT	0.317	0.134	-0.459	-0.00432	-0.811	1.27	1.61	1.43	0.315	0.987
GGAACGAGGGCAAGTTGATAGCTGAGTTTGATGG	0.775	0.137	-0.459	0.185	-0.455	1.59	0.992	1.03	0.138	0.467
